Screens from PubChem.
Most compounds without a hit are left out; they make up all but 3% or so of the library.
PfHsp90 yeast 2: growth inhibition of yeast expressing Plasmodium Hsp90. S. cerevisiae expressing PfHsp90, BacTiter-Glo ATP, 48 h; yeast lacking PDR1 and PDR3 efflux regulators. 0.32% of 310,000 active. inhibition, % at 9.4 µM;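 active = every replicate shows inhibition above about 80%, whatever the replicate mean, limit read from the data; inconclusive = mean inhibition reaches the set limit but some replicate falls short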;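 also: 0% = DMSO neutral controls and 100% = 20 µM radicicol positive controls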
Vif inh: HIV Vif inhibition; HEK293T cells, Vif self-association by quenched fluorescence, imaging, 24 h; inhibition, % at 7.49 µM; 0.35% of 340,000 active; AID 602346; in the data active = inhibition above about 50%, passing the limit was not always enough; inconclusive = no clear call, values can overlap the other calls; inactive = below about 31%
esBAF inh: inhibitors of esBAF chromatin remodeling in mouse ES cells; Bmi1-luciferase knock-in reporter, 24 h; 100% = twice the neutral-well signal; reporter increase, % at 12.5 µM; 2% of 350,000 active; in the data active = activation above about 40%; inconclusive = no clear call, values can overlap the other calls;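 also: 0% = median of the plate's neutral control wells and 100% = double that signal; a rise in the Bmi1 reporter signal indicates esBAF inhibition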
Glyco luc inh: blocks N-linked glycosylation in D54 reporter cells; D54 ERlucT glycosylation luciferase reporter, 24 h; percent of 100 nM tunicamycin response; reporter increase, % at 12.5 µM; 0.23% of 360,000 active;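 active = mean luciferase reporter signal, scaled so untreated is 0 and the glycosylation-blocking control 100, at or above a set limit in every replicate; inconclusive = mean reaches the limit but not every replicate does; inactive = mean below the limit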;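 also: luciferase carries N-glycosylation sites so blocking glycosylation raises the light; 0% = median of neutral control wells and 100% = median of 100 nM tunicamycin wells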
Wnt bcat act: activates Wnt/beta-catenin signaling in a reporter cell assay; activator, plate reader; activation, % at 9.35 µM; 1.2% of 300,000 active; AID 743398; in the data active = activation above about 30%, passing the limit was not always enough; inconclusive = no clear call, values can overlap the other calls;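 also: 0% = neutral control wells and 100% = positive control wells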
MITF act: increases MITF-driven TRPM1 promoter luciferase signal; SK-MEL-5 TRPM1-promoter luciferase, 24 h; % of positive control, neutral wells = 0; activation, % at 12.5 µM; 0.75% of 300,000 active;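 active = mean activation of at least 80% with every replicate also reaching 80%; inconclusive = mean reaches 80% but some replicate falls short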;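 also: 0% = neutral control wells and 100% = parthenolide positive control wells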
* = called active by the depositor; u = inconclusive; x = no result given.

SMILES	PfHsp90 yeast 2	Vif inh	esBAF inh	Glyco luc inh	Wnt bcat act	MITF act
C[C@@H]1CN([C@@H](C)CO)C(=O)c2cc(NC(=O)Nc3ccccc3)ccc2O[C@@H](C)CCCCO[C@H]1CN(C)S(=O)(=O)c1cccs1	x	x	-2	x	x	x
CCOc1ccc(/C=C2\CCC(C3CCCC3)C2=O)cc1OC (stereo not given)	7	-14	17	0	22	48
Cc1noc(C)c1S(=O)(=O)Nc1ccc2c(c1)CC(=O)N([C@@H](C)CO)C[C@@H](C)[C@@H](CN(C)Cc1ccncc1)O2	x	x	1	x	x	x
Cc1cc(NCc2ccccc2)n2ncc(-c3ccccc3)c2n1	33	-9	21	-18	28	104*
Cc1ccccc1-c1cnn(-c2cccc([N+](=O)[O-])c2)c1N	-14	13	34	2	2	39
C[C@H]1CN([C@@H](C)CO)C(=O)c2cc(NC(=O)Nc3ccc(C(F)(F)F)cc3)ccc2O[C@H]1CN(C)S(=O)(=O)c1cn(C)cn1	x	x	-4	x	x	x
O=C(O)c1ccc(/C=C/c2ccc3cccc(O)c3n2)cc1	-31	-12	104*	3	17	u
Cc1c(-c2ccc(Cl)cc2)oc(=O)c2c(N)n(-c3ccccc3)nc12	-12	-8	31	-3	21	29
Cc1cc(-c2nnc(-c3cc4ccccc4oc3=O)o2)c(C)n1-c1ccccc1	-6	1	54*	3	x	x
Cc1ccc(-c2nc(Nc3ccccc3)n[nH]2)cc1	-4	3	x	-10	45*	40
Cc1cc(C(=O)Nc2ccc(OCc3ccccc3)cc2)c(C)o1	3	5	44*	0	28	64
COc1ccc(CN(CC(=O)NC2CCCC2)C(=O)CN2C(=O)COc3ccccc32)cc1	-2	54*	-1	0	-3	1
CN(CCOCCOc1ccc2ccccc2c1)Cc1ccccc1	5	-2	9	-1	-3	x
COC(=O)[C@@H]1C[C@@]2(O)[C@@H](O)[C@@H](O)[C@@H](O)C[C@H]2N1CC(c1ccccc1)c1ccccc1	2	-3	4	1	1	-4
Cn1c(=O)oc2cc(S(=O)(=O)NCCCN3CCCC3=O)ccc21	-5	15	3	3	-1	x
Cc1ccc(-c2cc3nc4c(c(=O)n3[nH]2)CCCC4)cc1	-13	-4	25	-6	29	21
O=C(CCCOc1ccccc1)NNC(=O)c1ccncc1	x	12	-3	1	-3	21
COc1cc(/C=N/NC(=O)c2cccnc2)ccc1OC(=O)c1ccc2c(c1)OCO2	5	x	x	x	46*	-2
COc1ccc(/C=C/C(=O)NC(=S)Nc2ccccn2)cc1	-15	13	48*	-1	12	55
CCOC(=O)C1CCN(C(=O)CN2C(=O)NC3(CCCCC3)C2=O)CC1	-10	0	1	0	43*	3
Cc1cccc(NC(=S)Nc2ccccn2)c1	-1	-8	x	1	60*	26
C=CCNC(=O)C(=O)NCCCN1CCOCC1	-7	2	x	-1	-1	x
CCN(CC(=O)Nc1c(F)cccc1F)C(=O)C1CCN(S(=O)(=O)c2ccc(C)c(C)c2)CC1	x	4	-3	1	1	-16
O=C(O)c1ccc(Nc2nc(-c3cccnc3)cs2)cc1	4	-8	u	-5	26	17
O=C(c1ccc2nc(Cc3cccc(Cl)c3)oc2c1)N1CCOCC1	-32	x	x	0	19	102*
SMILES	PfHsp90 yeast 2	Vif inh	esBAF inh	Glyco luc inh	Wnt bcat act	MITF act
CCCCn1c(-c2ccoc2C)n[nH]c1=S	-21	10	7	0	43*	x
O=C(CSc1nc2ncccc2[nH]1)NCc1ccccc1	17	2	10	2	x	-1
N#CC(Cc1ccc(OC(F)F)cc1)c1nc2ccccc2[nH]1 (stereo not given)	4	-1	60*	1	25	91*
CC1(C)CC(=O)C(N=Nc2ccc(F)cc2)=C(O)C1	-24	1	x	6	44*	9
O=C(NC(=O)c1ccc(C(F)(F)F)cc1)Nc1ccc(-c2cnco2)cc1	2	-2	x	-3	-2	x
Cc1ccc(OCCC(=O)OCC(=O)N2c3ccccc3CC2C)cc1 (stereo not given)	14	x	-9	-2	x	-1
Cc1cccc2sc(NC(=O)C3CC3)nc12	11	-15	8	3	4	25
COc1ccc(C2=Nn3c(nnc3-c3ccc(OC)cc3)SC2)cc1	29	66*	-1	29*	x	x
CC1CC(C)CN(C(=O)COC(=O)CN2C(=O)c3ccccc3C2=O)C1 (stereo not given)	x	0	1	1	0	-5
c1ccc(-c2cc3ccccc3cn2)cc1	6	-1	62*	-6	48*	63
CC(=O)c1ccc(Nc2nc(-c3cccnc3)cs2)cc1	-11	1	52*	2	4	x
OCC1OC(n2cnc3c(SCc4ccccc4)ncnc32)C(O)C1O (stereo not given)	-16	-7	x	113*	9	x
COc1ccc(OC(=O)c2c(C)nn(-c3ccccc3)c2C)cc1	-8	5	71*	-2	29	71
CCOC(=O)c1c(Nc2ccc(OC)cc2)n[nH]c1C	x	x	x	x	34*	x
CCCCn1c(-c2ccco2)n[nH]c1=S	-3	15	x	3	-6	-5
O=C(N[C@@H]1CC[C@H](CCNS(=O)(=O)Cc2ccccc2)O[C@@H]1CO)c1ccc2c(c1)OCO2	x	x	10	x	x	x
Cc1cc(NC(=O)CSc2nnc(-c3ccc(O)cc3)o2)no1	7	-3	12	0	0	8
CCN(C(=O)c1cc2c(=O)n3cccc(C)c3nc2s1)C1CCCCC1	-23	-9	67*	0	-2	24
CN(C)/C=C/C(=O)c1cnc2n(c1=O)CCS2	12	12	-2	2	3	4
CC(=O)NC(=S)Nc1cccc2ccc(C)nc12	-2	-16	x	3	-6	x
CC(=O)Nc1ccc(Oc2ccc(-c3noc(C)n3)cc2)cc1	2	-1	15	-1	x	19
Cc1cccnc1NC(=S)NCCc1ccccc1	-19	5	u	-1	40*	u
CN1CCN(S(=O)(=O)c2ccc(NN)nc2)CC1	-18	11	-7	2	57*	-2
O=C(N=C1N=C2C=CC=CN2Cc2ccccc21)c1ccc(S(=O)(=O)N2CCOCC2)cc1	-8	-2	x	1	-1	84*
Cc1cc(C(=O)NC(=S)Nc2cccc(NC(=O)C(C)C)c2)ccc1[N+](=O)[O-]	-7	-7	49*	4	10	23
